Laboratory results published in the supplement of paper PMC8975748.
Counter-ions that a name gives are not always drawn. ± gives the standard deviation of the averaged measurements.

Assays:
[1] = tested on: Saccharomyces cerevisiae BY4741 SeMeCo community; assay: mean cell size (pixel area) (pixels); higher = larger cells; conditions: 10 µM; 24 h; SM minimal medium
Procedure, shortened: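 The test system was a fluorescent Saccharomyces cerevisiae BY4741 community with four plasmids, each restoring one auxotrophy and carrying a fluorescent marker. Cells were grown for 24 h in SM medium with drug at a final 10 µM in 384-well plates, then fixed with paraformaldehyde and imaged by automated confocal microscopy for Harmony analysis of mean cell pixel area per well. Values represent the average of 3 replicates. Same SeMeCo high-content imaging drug screen: Selleck FDA-approved drugs at 10 µM, 24 h in SM medium, 384-well plates, 3 replicates.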

[2] = tested on: Saccharomyces cerevisiae BY4741 SeMeCo community; assay: z-score of prototroph abundance vs DMSO median; higher = larger share of this subpopulation than in DMSO controls; conditions: 10 µM; 24 h; SM minimal medium; subpopulation (auxotrophy): Prototroph
Procedure, shortened: (§1)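 Automated confocal microscopy of paraformaldehyde-fixed cells was used to follow a Saccharomyces cerevisiae BY4741 community carrying four plasmids, each restoring one auxotrophy and encoding a distinct fluorescent protein. The community was pre-grown overnight to OD600 1.0, diluted to 0.3, and added at 70 µl to 384-well plates acoustically predosed with library drugs (10 µM final) for 24 h of growth in minimal SM medium. Single-auxotroph fluorescent strains set thresholds and autofluorescence correction, and each subpopulation's abundance was scored as a z-score against the vehicle-well median.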

[3] = tested on: Saccharomyces cerevisiae BY4741 SeMeCo community; assay: z-score of subpopulation abundance vs DMSO median, subpopulation auxotrophic for M; higher = larger share of this subpopulation than in DMSO controls; conditions: 10 µM; 24 h; SM minimal medium; subpopulation (auxotrophy): M
Procedure, shortened: as §1

[4] = tested on: Saccharomyces cerevisiae BY4741 SeMeCo community; assay: z-score of subpopulation abundance vs DMSO median, subpopulation auxotrophic for L; higher = larger share of this subpopulation than in DMSO controls; conditions: 10 µM; 24 h; SM minimal medium; subpopulation (auxotrophy): L
Procedure, shortened: as §1

[5] = tested on: Saccharomyces cerevisiae BY4741 SeMeCo community; assay: z-score of subpopulation abundance vs DMSO median, subpopulation auxotrophic for U; higher = larger share of this subpopulation than in DMSO controls; conditions: 10 µM; 24 h; SM minimal medium; subpopulation (auxotrophy): U
Procedure, shortened: as §1

[6] = tested on: Saccharomyces cerevisiae BY4741 SeMeCo community; assay: z-score of subpopulation abundance vs DMSO median, subpopulation auxotrophic for H; higher = larger share of this subpopulation than in DMSO controls; conditions: 10 µM; 24 h; SM minimal medium; subpopulation (auxotrophy): H
Procedure, shortened: as §1

[7] = tested on: Saccharomyces cerevisiae BY4741 SeMeCo community; assay: z-score of subpopulation abundance vs DMSO median, subpopulation auxotrophic for LU; higher = larger share of this subpopulation than in DMSO controls; conditions: 10 µM; 24 h; SM minimal medium; subpopulation (auxotrophy): LU
Procedure, shortened: as §1

[8] = tested on: Saccharomyces cerevisiae BY4741 SeMeCo community; assay: z-score of subpopulation abundance vs DMSO median, subpopulation auxotrophic for LM; higher = larger share of this subpopulation than in DMSO controls; conditions: 10 µM; 24 h; SM minimal medium; subpopulation (auxotrophy): LM
Procedure, shortened: as §1

[9] = tested on: Saccharomyces cerevisiae BY4741 SeMeCo community; assay: z-score of subpopulation abundance vs DMSO median, subpopulation auxotrophic for HM; higher = larger share of this subpopulation than in DMSO controls; conditions: 10 µM; 24 h; SM minimal medium; subpopulation (auxotrophy): HM
Procedure, shortened: as §1

[10] = tested on: Saccharomyces cerevisiae BY4741 SeMeCo community; assay: z-score of subpopulation abundance vs DMSO median, subpopulation auxotrophic for UM; higher = larger share of this subpopulation than in DMSO controls; conditions: 10 µM; 24 h; SM minimal medium; subpopulation (auxotrophy): UM
Procedure, shortened: as §1

[11] = tested on: Saccharomyces cerevisiae BY4741 SeMeCo community; assay: z-score of subpopulation abundance vs DMSO median, subpopulation auxotrophic for HL; higher = larger share of this subpopulation than in DMSO controls; conditions: 10 µM; 24 h; SM minimal medium; subpopulation (auxotrophy): HL
Procedure, shortened: as §1

[12] = tested on: Saccharomyces cerevisiae BY4741 SeMeCo community; assay: z-score of subpopulation abundance vs DMSO median, subpopulation auxotrophic for HLU; higher = larger share of this subpopulation than in DMSO controls; conditions: 10 µM; 24 h; SM minimal medium; subpopulation (auxotrophy): HLU
Procedure, shortened: as §1

[13] = tested on: Saccharomyces cerevisiae BY4741 SeMeCo community; assay: z-score of subpopulation abundance vs DMSO median, subpopulation auxotrophic for HLM; higher = larger share of this subpopulation than in DMSO controls; conditions: 10 µM; 24 h; SM minimal medium; subpopulation (auxotrophy): HLM
Procedure, shortened: as §1

[14] = tested on: Saccharomyces cerevisiae BY4741 SeMeCo community; assay: z-score of subpopulation abundance vs DMSO median, subpopulation auxotrophic for HUM; higher = larger share of this subpopulation than in DMSO controls; conditions: 10 µM; 24 h; SM minimal medium; subpopulation (auxotrophy): HUM
Procedure, shortened: as §1

[15] = tested on: Saccharomyces cerevisiae BY4741 SeMeCo community; assay: z-score of subpopulation abundance vs DMSO median, subpopulation auxotrophic for LUM; higher = larger share of this subpopulation than in DMSO controls; conditions: 10 µM; 24 h; SM minimal medium; subpopulation (auxotrophy): LUM
Procedure, shortened: as §1

[16] = tested on: Saccharomyces cerevisiae BY4741 SeMeCo community; assay: z-score of subpopulation abundance vs DMSO median, subpopulation auxotrophic for HLUM; higher = larger share of this subpopulation than in DMSO controls; conditions: 10 µM; 24 h; SM minimal medium; subpopulation (auxotrophy): HLUM
Procedure, shortened: as §1

[17] = tested on: Saccharomyces cerevisiae BY4741 SeMeCo community; assay: z-score of subpopulation abundance vs DMSO median, subpopulation auxotrophic for HU; higher = larger share of this subpopulation than in DMSO controls; conditions: 10 µM; 24 h; SM minimal medium; subpopulation (auxotrophy): HU
Procedure, shortened: as §1

| SMILES | mean cell size [1] | z-score of prototroph abundance [2] | z-score of subpopulation abundance [3] | z-score of subpopulation abundance [4] | z-score of subpopulation abundance [5] | z-score of subpopulation abundance [6] | z-score of subpopulation abundance [7] | z-score of subpopulation abundance [8] | z-score of subpopulation abundance [9] | z-score of subpopulation abundance [10] | z-score of subpopulation abundance [11] | z-score of subpopulation abundance [12] | z-score of subpopulation abundance [13] | z-score of subpopulation abundance [14] | z-score of subpopulation abundance [15] | z-score of subpopulation abundance [16] | z-score of subpopulation abundance [17] |
| --- | --- | --- | --- | --- | --- | --- | --- | --- | --- | --- | --- | --- | --- | --- | --- | --- | --- |
| CN(C)C(=O)COC(=O)Cc1ccc(OC(=O)c2ccc(NC(=N)N)cc2)cc1 [Camostat Mesilate] | 12.5 ± 0.12 | 0.66 | -0.25 | 0.34 | -0.37 | 0.16 | -0.08 | -0.5 | -0.32 | -0.43 | -0.35 | -0.87 | -0.36 | -0.25 | -0.84 | -0.69 | – |
| C[C@](N)(Cc1ccc(O)c(O)c1)C(=O)O [Methyldopa] | 12.3 ± 0.034 | 0.97 | -1.02 | -0.9 | – | – | -0.35 | -0.77 | -0.81 | – | -0.91 | -0.36 | -0.36 | -0.27 | -1.19 | -0.4 | -0.06 |
| Clc1ccc(C(Cn2ccnc2)OCc2c(Cl)cccc2Cl)c(Cl)c1 (configuration not stated) [Isoconazole nitrate] | 12.1 ± 0.18 | – | -0.17 | -3.43 | – | 21 | -1.43 | -1.59 | 3.75 | 5.43 | 3.07 | 2.86 | 13.3 | 4.65 | -0.77 | 9.4 | 11.7 |
| CN[C@@H]1[C@H](O[C@H]2[C@H](O[C@H]3[C@H](O)[C@@H](O)[C@H](N=C(N)N)[C@@H](O)[C@@H]3N=C(N)N)O[C@@H](C)[C@]2(O)C=O)O[C@@H](CO)[C@H](O)[C@H]1O [Streptomycin sulfate] | 11.99 ± 0.031 | 0.05 | -0.43 | -1.14 | 1.16 | 0.36 | -0.25 | -0.12 | 0.19 | 0.8 | – | -0.4 | -0.57 | 0.39 | -0.33 | -0.41 | – |
| CC(=O)O[C@]1(C(C)=O)CC[C@H]2[C@@H]3C[C@H](C)C4=CC(=O)CC[C@]4(C)[C@H]3CC[C@@]21C [Medroxyprogesterone acetate] | 12.6 ± 0.18 | 0.03 | 0.21 | -0.93 | – | 0.12 | 0.01 | -0.1 | 0.17 | 0.34 | -0.1 | -0.17 | -0.12 | -0.19 | – | -0.36 | 0.62 |
| Oc1c(Cl)cc(Cl)c(Cl)c1Cc1c(O)c(Cl)cc(Cl)c1Cl [Hexachlorophene] | 12.08 ± 0.11 | -5.27 | 0.14 | -1.4 | – | 7.09 | -0.56 | 1.88 | 9.29 | 5.02 | 3.85 | 1.13 | 8.62 | 14 | 2.37 | 7.77 | – |
| CC(C)Cc1ccc(C(C)C(=O)O)cc1 (configuration not stated) [Ibuprofen] | 13.04 ± 0.12 | – | -0.51 | -0.92 | -1.82 | -0.54 | -2.51 | -0.71 | -1.2 | -3.84 | -0.54 | -0.51 | 0.37 | -3.22 | -2.23 | -0.59 | – |
| Cc1onc(-c2ccccc2)c1-c1ccc(S(N)(=O)=O)cc1 [Valdecoxib] | 12.3 ± 0.17 | 1 | -0.21 | 0.01 | -0.55 | -0.55 | -0.06 | 0.09 | -0.77 | – | -0.64 | -0.52 | -0.74 | -0.83 | – | -0.56 | – |
| CN(Cc1ccc(C(C)(C)C)cc1)Cc1cccc2ccccc12 [Butenafine HCl] | 12.2 ± 0.22 | – | 0.23 | -0.23 | -1.08 | -0.76 | -1.41 | -0.39 | -1.43 | – | -0.63 | -0.68 | -0.42 | -1.45 | -0.75 | 0.01 | – |
| COc1cc(Cc2cnc(N)nc2N)cc(OC)c1OC [Trimethoprim] | 12.4 ± 0.14 | 0.19 | 0.01 | 0.44 | 0.2 | – | 0.14 | -0.07 | -0.06 | 0.07 | -0.46 | 0.25 | -0.6 | -0.12 | 0.27 | – | 0 |
| CCC(C)(C)c1ccc(CC(C)CN2C[C@@H](C)O[C@@H](C)C2)cc1 (some centres not stated) [Amorolfine HCl] | 12 ± 0.35 | -9.52 | 9.64 | -4.45 | 1.83 | – | -0.63 | -0.63 | 8.92 | 10 | 1.91 | 2.33 | 10.3 | 6 | 3.94 | 5.77 | – |
| CCCCC(=O)O[C@H]1CC[C@H]2[C@@H]3CCc4cc(O)ccc4[C@H]3CC[C@]12C [Estradiol valerate] | 12.4 ± 0.22 | 0.39 | 0.23 | -0.51 | 0.05 | -0.49 | -0.16 | -0.71 | -0.23 | – | -0.58 | 0.43 | -0.87 | 0.19 | -0.45 | -0.75 | – |
| Cc1nnc(SCC2=C(C(=O)O)N3C(=O)[C@@H](NC(=O)Cn4cc(Cl)c(=O)c(Cl)c4)[C@H]3SC2)s1 [Cefazedone] | 12.5 ± 0.39 | – | 0.65 | -0.83 | – | -0.61 | -0.24 | -0.95 | 0.02 | -0.27 | -1.2 | -1.4 | -0.49 | 0.05 | – | -0.54 | – |
| COc1ccc(C(Cl)=C(c2ccc(OC)cc2)c2ccc(OC)cc2)cc1 [Chlorotrianisene] | 12.6 ± 0.13 | -0.67 | 1.26 | 0.44 | 0.17 | 1.21 | 0.41 | 1.34 | 1.06 | 0.15 | 0.2 | 1.95 | 3.27 | 0.82 | 0.76 | 1.18 | – |
